Shown are actives, neighbours in structure and some others; about 19% of the full set was active somewhere.
HT1080 IDH1KD tx: toxicity to HT-1080 IDH1 knockdown cells (counter line). HT-1080 IDH1 knockdown viability, ATP luminescence, 48 h. Potency, µM (series often up to 46.1 µM), for inactives: at the top dose activity, negative = toxicity, actives largely listed as cytotoxic. 360,000 compounds, 2% hits. AID 686971;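 further: potency means the concentration at half of the fitted maximal effect; 0% = DMSO wells and -100% = cell-free medium wells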
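Cytotoxicity counter-line: IDH1KD HT-1080, 48 h, CellTiter-Glo. Curves classed by r2, magnitude and activity.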
ELG1 DNA repair: blocks ELG1-dependent DNA repair in HEK293T cells. 330,000 compounds, 2.3% hits. Potency, µM (highest dose often 46.1 µM), inactives show top-dose activity change, negative = inhibition, hits mostly inhibitors. HEK293T ELG1-luciferase reporter, luminescence, 16 h; DNA damage induced by 5-fluorouridine; further: potency means the concentration at half of the fitted maximal effect; nearly all actives have a fitted effect of over 55% in size
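DMSO vehicle served as the neutral condition. Each well held 2,000 cells given 5-fluorouridine plus compound; after 16 hr at 37 °C/5% CO2, ONE-Glo was added and luciferase measured 30 min later.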
HT1080-NT tox: kills 2HG-producing HT-1080-NT fibrosarcoma cells; HT-1080-NT fibrosarcoma viability, CellTiter-Glo ATP luminescence, 48 h; Potency, µM (top dose mostly 46.1 µM), inactives show at the top dose activity, negative = less viability, actives largely listed as cytotoxic; 360,000 compounds, 1.6% hits; AID 686970;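 further: NT is the 2HG producing partner of a matched IDH1 knockdown line; potency means the concentration at half of the fitted maximal effect; 0% = DMSO-treated cells and -100% = media-only wells without cells; nearly all actives have a fitted effect of over 55% in size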
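HT-1080-NT; 750 cells/well; 5% FBS RPMI; 48 h compound, 37 degrees C; CellTiter-Glo luminescence; curve fitting and curve-class assignment.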
DT40 TDP1 no CPT: qHTS for Inhibitors of human tyrosyl-DNA phosphodiesterase 1 (TDP1): qHTS in cells in absence of CPT; DT40 Tdp1-/- hTDP1 cells, no CPT, ATP luminescence, 48 h; Potency, µM (highest dose often 46.2 µM), without a hit: at the top dose activity change, negative = growth inhibition, hits mostly inhibitors; 420,000 compounds, 15% hits; AID 686978, 2013; further: potency means the concentration at half of the fitted maximal effect; nearly all actives have a fitted effect of over 55% in size
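Chicken DT40 Tdp1-/- cells stably complemented with human TDP1 were seeded at 400 cells/well with DMSO in place of 20 nM camptothecin. After compound pinning, cells grew at least 48 hr at 37 °C; viability read by CellTiter-Glo luminescence.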
TDP1 cell CPT: growth inhibition of DT40 Tdp1-/-;hTDP1 cells with camptothecin (screen for TDP1 inhibitors). 420,000 compounds, 12% hits. AID 686979. chicken DT40 Tdp1-/-;hTDP1 cells + 20 nM CPT, ATP luminescence, 48 h. Potency, µM (series often up to 46.2 µM), without a hit: top-dose activity change, negative = growth inhibition, hits mostly inhibitors; further: potency means the concentration at half of the fitted maximal effect; nearly all actives have a fitted effect of over 55% in size
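Chicken DT40 Tdp1-/- cells complemented with human TDP1, 400 cells/well, exposed to compounds plus 20 nM camptothecin for at least 48 h at 37 C; viability read as ATP content by CellTiter-Glo luminescence.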
IL-1B inflam inh: inhibitors of inflammasome signaling (IL-1 beta secretion). 360,000 compounds, 4.7% hits. THP-1 LPS/ATP IL-1B secretion, AlphaLISA, 16 h; hits give low values. activity change, % at 57.5 µM; in the data active means activity change below about -50%; inconclusive means mostly about -30% to -49%
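THP-1 cells pretreated 1 hr with compounds (up to 57.5 uM final), then stimulated with LPS (250 ng/mL final) plus ATP (1.25 mM final); secreted IL-1B measured by AlphaLISA after 16 hr, decreased signal indicating inhibition.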
Numbers without * were called inactive; i = inactive; ? = inconclusive; . = not tested or not shown; + = active, no number; [ ] = remark or other dose. Unless noted, the call rests on the fitted dose curve; in most records, active means well fitted curve in the direction sought with a large enough effect; inconclusive means small, poorly fitted or top-dose-only effect, or another doubt; inactive means no such curve, though single readings can be large; an effect the other way counts as inactive or inconclusive. Unless noted, on the % scale 0 is the no-effect control and ±100 the full control effect.

SMILES	HT1080 IDH1KD tx	ELG1 DNA repair	HT1080-NT tox	DT40 TDP1 no CPT	TDP1 cell CPT	IL-1B inflam inh
CCN(CC)C(=O)CSc1nc2cc3c(cc2c(=O)n1CCCCCC(=O)NCc1ccc(OC)cc1)OCO3	11%	-32%	19%	?	?	-65*
Cc1csc(SCC(=O)NCc2ccccc2)n1	9%	13%	7%	-8%	-10%	13
CCn1ccnc1CNC(=O)c1cc(COc2ccc(F)cc2F)on1	13%	-10%	11%	4%	1%	32
C=CCN(c1ccccc1)S(=O)(=O)c1cccc(C(=O)N2CCN(c3ncccn3)CC2)c1	3%	?	9%	3.7µM*	6.5µM*	-2
Cc1ccc(-c2cn(-c3ccc(SC(F)F)cc3)c3[n+]2CCC3)cc1	?	?	-28%	0.46µM*	0.65µM*	?
CCOc1ccc(C(=S)N2CCN(C)CC2)cc1	25%	17%	11%	0%	6%	0
O=C(NCc1cccnc1)Nc1ccccc1C(F)(F)F	-6%	2%	-4%	17%	-4%	21
COc1cc(OC)cc(OC(=O)c2ccc3c(=O)n4c(nc3c2)CCC4)c1	12%	5%	12%	-4%	-3%	-14
Cc1ccccc1NC(=O)CSc1ncc2c(n1)-c1ccccc1N(C)S2(=O)=O	.	.	.	-26%	?	.
CN(C)CCCN1c2ccccc2Sc2ccc3ccccc3c21	?	.	-17%	?	?	-102*
CC1CCCCN1C(=O)CSc1nc2ccccc2nc1Cc1ccc(Cl)cc1 (centres undefined)	.	.	.	?	18µM*	.
CN1/C(=C/C(=S)NC(=O)C2CCC2)C(C)(C)c2ccccc21	-22%	?	-13%	18µM*	16µM*	-15
NS(=O)(=O)c1ccc(CNC(=S)NCc2ccc(F)cc2)cc1	0%	10%	9%	8%	10%	+
O=C(CSc1nc2ccccc2c(=O)[nH]1)c1ccc(O)c(O)c1	2%	2%	-2%	-13%	-26%	3
c1ccc(CC2CCN(C(c3cccs3)c3nnnn3C3CCCC3)CC2)cc1 (centres undefined)	3%	-2%	0%	?	?	0
COc1cc(F)ccc1CN1CCC(C(=O)Nc2ccc(Oc3ccccc3)nc2)CC1	21µM*	-9%	?	16µM*	?	-81*
Cc1ccc(CNC(=O)C2CC(c3cc(C(F)(F)F)cc(C(F)(F)F)c3)=NO2)o1 (centres undefined)	23µM*	1%	?	4.6µM*	3.3µM*	31
CCOc1ccc(NC(=O)CN(C)C(=O)c2cc(-c3cccs3)nn2-c2ccccc2)cc1OCC	9%	?	5%	?	?	0
Cc1ccc(C2NC(=O)c3n[nH]c(-c4cccs4)c32)cc1 (centres undefined)	.	.	.	18µM*	?	.
O=C(NCC(c1ccco1)N1CCCC1)c1cccc(S(=O)(=O)N2CCOCC2)c1 (centres undefined)	-2%	4%	1%	11%	0%	19
O=C(CNc1ccc(Br)cc1)c1ccc(Br)s1	-4%	?	-19%	-23%	-25%	-29
Cc1ccc(NC(=O)c2ccc3nsnc3c2)c(C)c1	8%	?	-4%	?	?	-5
CCOC(=O)/C=c1/s/c(=C/c2ccccc2OC)c(=O)n1CC(=O)N1CCOCC1	7%	.	4%	-46%	?	-13
S=c1[nH]nc(C2CCCCC2)n1/N=C/C(Cl)=C\c1ccccc1	-25%	-14%	-19%	?	-20%	-19
O=C(CCc1nnc(Cc2c[nH]c3ccccc23)o1)NCCC1CCCCO1 (centres undefined)	-1%	.	0%	4%	-12%	-14
SMILES	HT1080 IDH1KD tx	ELG1 DNA repair	HT1080-NT tox	DT40 TDP1 no CPT	TDP1 cell CPT	IL-1B inflam inh
O=C(NC(=S)Nc1ccc(NC(=O)c2ccccc2)cc1)c1ccc(F)cc1	-16%	0%	?	1%	7%	-6
CC(C)CC(COCc1ccc(C(F)(F)F)cc1)N1CCN(C(=O)c2ccc(C(F)(F)F)cc2)CCC1=O (centres undefined)	?	-4%	?	?	?	-54*
CC(C)(C)c1ccc(OCCNCc2ccccc2)cc1	16µM*	-2%	?	?	?	-93*
COCCCN1C(=O)C(CC(=O)NCc2cccs2)CC(C(=O)N(C(C)C)C(C)C)=C1C (centres undefined)	15%	.	25%	-11%	1%	28
COc1ccc(-n2c(=O)cnc3cnc(Oc4cccc(Cl)c4)nc32)cc1	.	.	.	?	6%	.
COC(=O)c1ccc(-c2ccc(/C=N/N3C(=O)C4C5C=CC(C6CC56)C4C3=O)o2)cc1 (centres undefined)	-3%	?	-3%	18µM*	?	-57*
CCCCC(CCC(=O)O)(C(=O)OCC)c1csc(Nc2ccc(OCC)cc2)n1 (centres undefined)	0%	11%	4%	-20%	-10%	18
CC(=O)c1ccc(NC(=O)CCOc2cc(C)ccc2C)cc1	-1%	?	1%	?	?	0
CC1(C)CC(N2CCN(Cc3ccccc3)CC2)=CC(=[N+]2CCCCC2)C1	?	0.73µM*	-27%	0.046µM*	0.058µM*	-51*
O=S(=O)(NCCOC12CC3CC(CC(C3)C1)C2)c1cccc2nsnc12	-20%	-29%	-13%	15µM*	18µM*	-9
COCC(C)NC(=O)c1ccc2nc(-c3ccccc3)c(-c3ccccc3)nc2c1 (centres undefined)	-9%	?	3%	21µM*	?	-2
N#Cc1cc(C(=O)c2cc(Br)ccc2O)cn(C2CCCCC2)c1=O	-23%	5%	2%	20µM*	13µM*	-80*
COc1cc(CN2CCOc3ccc(CN4CCC(Oc5cccnc5)CC4)cc3C2)ccc1F	.	.	.	21µM*	?	.
COc1cccc(CC2(CO)CCCN(Cc3cnn(-c4ccccc4)c3)C2)c1 (centres undefined)	-5%	5%	0%	26µM*	?	?
Cc1cccc(-c2ccc3[nH]c4c(c3c2)CCN2C[C@H]3[C@H](C)ON(C)[C@H]3C[C@@H]42)c1	?	.	?	15µM*	?	-9
CC1(C)C2CCC1(C)C(OC(=O)c1ccccc1C(=O)O)C2 (centres undefined)	4%	5%	21%	-4%	-1%	19
O=C(Nc1cccc(F)c1)N1CCc2nc(NCc3cccc(Oc4ccccc4)c3)ncc2C1	?	.	23µM*	15µM*	?	75
Cn1c(-c2ccc3c(c2)OCO3)cnc1NC(=O)CCC(=O)NCCc1ccccc1	4%	?	1%	-24%	-11%	-10

Screening results: PubChem, National Center for Advancing Translational Sciences (NCATS)
